A short description of assay [1]: ATG_CRE_CIS: Attagene CIS-FACTORIAL HepG2 Assay for human cAMP Responsive Element (CRE) binding protein 3 (AID 2282926). Conditions: HepG2 CRE cis-reporter, Attagene multiplexed mRNA; actives raise or lower the signal. The procedure, abridged: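 Induced reporter mRNA from a CRE cis element, measured in HepG2 among many multiplexed units at 24 h. Detection used RT-PCR plus capillary electrophoresis of fluorescent fragments; DMSO served as negative control.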

For assay [2], the target named is CCAAT/enhancer-binding protein beta (Homo sapiens) (UniProt P17676). The assay is described as follows: ATG_C_EBP_CIS: Attagene CIS-FACTORIAL HepG2 Assay for human CCAAT/Enhancer Binding Protein (C/EBP) beta (AID 2282927). Conditions: HepG2 Attagene cis-factorial transcription factor reporter; actives raise or lower the signal. The procedure, abridged: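 Endogenous C/EBPb-driven reporter transcripts measured in transfected human HepG2 cells at 24 h via RT-PCR and capillary electrophoresis of labelled fragments. Activity fitted in both directions relative to DMSO baseline.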
Sequence of CCAAT/enhancer-binding protein beta (Homo sapiens) (P17676 whole entry, looked up, the tested form may be a part): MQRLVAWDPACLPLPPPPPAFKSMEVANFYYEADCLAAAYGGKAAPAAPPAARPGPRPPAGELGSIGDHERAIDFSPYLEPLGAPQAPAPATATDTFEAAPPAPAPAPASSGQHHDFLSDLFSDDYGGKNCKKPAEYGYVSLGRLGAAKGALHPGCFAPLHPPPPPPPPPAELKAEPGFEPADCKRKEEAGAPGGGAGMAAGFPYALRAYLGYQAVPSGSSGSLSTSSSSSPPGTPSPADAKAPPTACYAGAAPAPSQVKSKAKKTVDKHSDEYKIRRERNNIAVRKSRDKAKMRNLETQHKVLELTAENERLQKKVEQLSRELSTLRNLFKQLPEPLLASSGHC

The nature of assay [3]: ATG_CMV_CIS: Attagene CIS-FACTORIAL HepG2 Assay for human CMV (Internal Marker) (AID 2282928).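 Also: endpoint acts as a background internal control marker rather than a target.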 Conditions: HepG2 CMV promoter reporter, transcription factor profiling; actives raise or lower the signal. Put shortly:
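Fluorescence intensity of RT-PCR-derived reporter fragments, resolved by capillary electrophoresis, gives the signal. HepG2 liver cells bearing transfected cis-element reporters were treated 24 h; activity in either direction was fit relative to DMSO-treated controls.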

Assay [4] in a line: ATG_DR4_LXR_CIS: Attagene CIS-FACTORIAL HepG2 Assay for human Liver X Receptor (LXR), DR4 submotif (AID 2282929). Conditions: HepG2 Attagene DR4 cis-reporter, mRNA transcription; actives raise or lower the signal. Put shortly: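 Readout: reporter transcript fluorescence after RT-PCR and capillary electrophoresis, fitted bidirectionally against DMSO controls. Human HepG2 liver cells carried transiently transfected multiplexed reporter constructs; endogenous transcription factor activity measured 24 h post-dosing.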

Assay [5] deals with Aryl hydrocarbon receptor (Homo sapiens) (UniProt P35869). The assay is described as follows: ATG_Ahr_CIS: Attagene CIS-FACTORIAL HepG2 Assay for human Aryl Hydrocarbon Receptor (Ahr) (AID 2282930). Conditions: HepG2 AhR cis-factorial reporter transcription; actives raise or lower the signal. Put shortly: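 Reporter mRNA levels, quantified by RT-PCR and fluorescent capillary electrophoresis, reflect endogenous AhR transcriptional activity in HepG2 cells carrying transfected cis-promoter reporter constructs. Readout at 24 h post-dose; gain or loss fitted against DMSO baseline.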
Sequence of Aryl hydrocarbon receptor (Homo sapiens) (P35869 whole entry, looked up): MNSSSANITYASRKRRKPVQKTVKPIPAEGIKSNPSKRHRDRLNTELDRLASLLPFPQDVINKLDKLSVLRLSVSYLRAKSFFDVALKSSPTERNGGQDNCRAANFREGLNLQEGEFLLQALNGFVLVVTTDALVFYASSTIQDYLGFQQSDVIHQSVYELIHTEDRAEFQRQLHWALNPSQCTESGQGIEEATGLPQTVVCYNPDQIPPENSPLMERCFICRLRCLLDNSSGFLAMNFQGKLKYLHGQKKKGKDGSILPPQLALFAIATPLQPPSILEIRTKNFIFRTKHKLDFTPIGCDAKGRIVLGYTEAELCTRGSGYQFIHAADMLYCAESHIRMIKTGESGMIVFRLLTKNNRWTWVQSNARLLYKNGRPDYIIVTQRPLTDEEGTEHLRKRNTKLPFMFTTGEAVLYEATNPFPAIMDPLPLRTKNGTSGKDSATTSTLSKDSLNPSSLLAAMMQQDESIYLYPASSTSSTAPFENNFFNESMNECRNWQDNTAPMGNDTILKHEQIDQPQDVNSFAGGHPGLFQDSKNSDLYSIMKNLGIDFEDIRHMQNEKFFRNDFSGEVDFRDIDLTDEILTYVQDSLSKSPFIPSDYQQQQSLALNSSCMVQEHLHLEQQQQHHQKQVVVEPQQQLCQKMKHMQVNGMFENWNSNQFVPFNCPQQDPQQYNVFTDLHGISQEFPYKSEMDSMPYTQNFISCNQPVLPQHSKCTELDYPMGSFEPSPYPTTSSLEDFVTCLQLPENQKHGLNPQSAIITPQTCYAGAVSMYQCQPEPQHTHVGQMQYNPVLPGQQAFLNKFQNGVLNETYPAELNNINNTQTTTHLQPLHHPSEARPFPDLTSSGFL

Assay [6] in a line: ATG_AP_1_CIS: Attagene CIS-FACTORIAL HepG2 Assay for human Activator Protein 1 (AP-1) (AID 2282931). Conditions: HepG2 Attagene cis-factorial AP-1 reporter mRNA; actives raise or lower the signal. Put shortly: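 Reporter transcripts were measured 24 h after dosing by RT-PCR and capillary electrophoresis of fluorescent fragments. Cells: HepG2 carrying transfected cis-regulated reporter constructs reading endogenous factor activity. Gain or loss fitted against DMSO.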

Assay [7] can be described thus: ATG_AP_2_CIS: Attagene CIS-FACTORIAL HepG2 Assay for human Activator Protein 2 (AP-2) (AID 2282932). To be noted: HepG2 AP-2 cis-reporter, Attagene transcription factor profiling; actives raise or lower the signal. The procedure, abridged: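 Endogenous transcription factor activity is reported through transfected multiplex reporter constructs in HepG2, after 24 h of compound exposure. Transcripts were quantified by RT-PCR and capillary electrophoresis of fluorescent fragments. Bidirectional fit against DMSO.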

Assay [8] is described as follows: ATG_BRE_CIS: Attagene CIS-FACTORIAL HepG2 Assay for human Bone Morphogenetic Protein (BMP) Response Element (BRE) (AID 2282933). To be noted: HepG2 BMP response element reporter, Attagene transcription factor profiling; actives raise or lower the signal. The procedure, abridged: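 Multiplexed cis-reporter assay, HepG2, 24 h exposure. mRNA from reporter units quantified via RT-PCR/CE; DMSO baseline; bidirectional curve fit.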

In assay [9] the target is Retinoic acid receptor alpha (Homo sapiens) (UniProt P10276). The assay can be described thus: ATG_DR5_RAR_CIS: Attagene CIS-FACTORIAL HepG2 Assay for human Retinoic Acid Receptor Alpha (RARE), DR5 submotif (AID 2282934).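 As to AC50: reporter responds to endogenous RAR alpha beta and gamma in HepG2 not RARA alone.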 Conditions: HepG2 Attagene cis-factorial RARE DR5 reporter, mRNA; actives raise or lower the signal. Put shortly: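 Reporter transcripts from a DR5-regulated unit, measured via RT-PCR plus capillary electrophoresis, reflect endogenous RAR activity in transiently transfected human HepG2 liver cells. Exposure lasted 24 h; gain or loss of signal scored against DMSO.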
Sequence of Retinoic acid receptor alpha (Homo sapiens) (P10276 whole entry, looked up): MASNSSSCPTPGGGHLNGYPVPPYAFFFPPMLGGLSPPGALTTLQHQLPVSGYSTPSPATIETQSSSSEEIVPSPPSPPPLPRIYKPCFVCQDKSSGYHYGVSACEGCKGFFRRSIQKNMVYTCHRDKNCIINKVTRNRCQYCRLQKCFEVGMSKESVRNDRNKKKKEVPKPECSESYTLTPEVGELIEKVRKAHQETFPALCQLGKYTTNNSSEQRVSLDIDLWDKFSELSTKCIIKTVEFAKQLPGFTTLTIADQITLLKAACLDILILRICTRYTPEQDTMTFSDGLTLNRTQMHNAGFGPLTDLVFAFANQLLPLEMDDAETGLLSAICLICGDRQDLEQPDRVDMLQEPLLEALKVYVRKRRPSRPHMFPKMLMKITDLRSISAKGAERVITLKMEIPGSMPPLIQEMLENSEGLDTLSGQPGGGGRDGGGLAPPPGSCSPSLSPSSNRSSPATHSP

For assay [10], the target named is Transcription factor E2F1 (Homo sapiens) (UniProt Q01094). The assay is described as follows: ATG_E2F_CIS: Attagene CIS-FACTORIAL HepG2 Assay for human E2F Transcription Factor 1 (AID 2282935). To be noted: HepG2 Attagene cis-reporter, E2F reporter RNA transcripts; actives raise or lower the signal. The procedure, abridged: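 Gain or loss of reporter transcript, fitted against DMSO, reflects E2F1-driven transcription. Transiently transfected HepG2 dosed 24 h before RNA isolation. Quantified by fluorescent RT-PCR products separated by capillary electrophoresis.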
Sequence of Transcription factor E2F1 (Homo sapiens) (Q01094 whole entry, looked up): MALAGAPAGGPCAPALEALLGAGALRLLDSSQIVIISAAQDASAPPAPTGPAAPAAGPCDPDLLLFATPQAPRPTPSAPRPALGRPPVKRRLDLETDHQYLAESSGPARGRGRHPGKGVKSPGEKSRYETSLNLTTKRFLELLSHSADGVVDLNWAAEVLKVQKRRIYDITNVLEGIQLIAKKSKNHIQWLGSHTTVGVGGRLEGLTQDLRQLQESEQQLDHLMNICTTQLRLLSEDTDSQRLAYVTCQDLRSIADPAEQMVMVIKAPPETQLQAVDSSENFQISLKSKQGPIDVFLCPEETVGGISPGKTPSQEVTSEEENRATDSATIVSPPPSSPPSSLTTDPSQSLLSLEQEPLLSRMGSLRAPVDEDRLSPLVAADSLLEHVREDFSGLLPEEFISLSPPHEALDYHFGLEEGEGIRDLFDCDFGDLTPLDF

The nature of assay [11]: ATG_M_61_CIS: Attagene CIS-FACTORIAL HepG2 Assay for M61 Transcription Factor (Internal Marker) (AID 2282937). Conditions: HepG2 Attagene CIS-FACTORIAL M61 internal marker reporter; actives raise or lower the signal. The procedure, abridged:
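Readout: fluorescent reporter mRNA fragments resolved by capillary electrophoresis after RT-PCR. Transiently transfected human HepG2 cells carried MRTU constructs reporting endogenous TF activity; 24 h chemical exposure; gain or loss of signal fitted relative to DMSO.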

A short description of assay [12]: ATG_EGR_CIS: Attagene CIS-FACTORIAL HepG2 Assay for human Early Growth Response 1 (EGR1) (AID 2282938). Conditions: HepG2 Attagene CIS-FACTORIAL EGR reporter mRNA; actives raise or lower the signal. The procedure, abridged:
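Read-out: fluorescent reporter-mRNA fragments resolved by capillary electrophoresis after RT-PCR, 24 h post-dose in transiently transfected HepG2. Endogenous transcription-factor activity reported via cis-element-regulated reporter units; gain or loss fitted relative to DMSO.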

A short description of assay [13]: ATG_M_19_CIS: Attagene CIS-FACTORIAL HepG2 Assay for M19 Transcription Factor (Internal Marker) (AID 2282939). Conditions: HepG2 Attagene CIS-FACTORIAL M19 internal marker reporter; actives raise or lower the signal. The procedure, abridged:
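Signals come from fluorescence of labelled reporter-specific PCR fragments resolved by capillary electrophoresis, following 24 h treatment of HepG2 cells transfected with cis-promoter reporter units; activity was fitted in both directions relative to DMSO.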

The nature of assay [14]: ATG_ERE_CIS: Attagene CIS-FACTORIAL HepG2 Assay for Estrogen Response Element (ERE) (AID 2282940). Conditions: HepG2 ERE cis-reporter, Attagene RNA transcript; actives raise or lower the signal. Put shortly:
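Fluorescence of capillary-separated, FAM-labelled reporter cDNA fragments indicates reporter mRNA levels in HepG2 cells exposed to chemicals for 24 h. Transient transfection with cis-regulated units; data fitted in both directions against DMSO.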

The nature of assay [15]: ATG_Ets_CIS: Attagene CIS-FACTORIAL HepG2 Assay for human Erythroblast Transformation Specific (ETS) (AID 2282941). To be noted: HepG2 ETS cis-reporter transcription, actives raise or lower the signal. Put shortly: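 Multiplexed reporter transcript profiling: HepG2, 24 h treatment, total RNA to cDNA, PCR, 6-FAM labelling, HpaI cut, capillary electrophoresis. Gain- or loss-of-signal fitted against DMSO.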

Assay [16] concerns the target Hepatocyte nuclear factor 3-beta (Homo sapiens) (UniProt Q9Y261). The assay is described as follows: ATG_FoxA2_CIS: Attagene CIS-FACTORIAL HepG2 Assay for human Forkhead box A2 (FOXA2) (AID 2282942). Conditions: HepG2 cis-reporter transcription factor activity, 24 h; actives raise or lower the signal. The procedure, abridged:
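Readout: fluorescent reporter transcripts resolved by capillary electrophoresis after RT-PCR. Transiently transfected HepG2, 24 h compound exposure, endogenous TF activity at cis promoter elements. Gain or loss of signal fitted relative to DMSO.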

Assay [17] can be described thus: ATG_GATA_CIS: Attagene CIS-FACTORIAL HepG2 Assay for human GATA Binding Protein (AID 2282944). To be noted: HepG2 GATA cis-element reporter, Attagene multiplex mRNA; actives raise or lower the signal. The procedure, abridged: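 After transfecting HepG2 cells with multiple cis-regulated reporter units, chemicals are dosed for 24 h; isolated RNA undergoes RT-PCR and fluorescent labeling before capillary electrophoresis, with activity expressed against DMSO.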

Assay [18] is described as follows: ATG_GLI_CIS: Attagene CIS-FACTORIAL HepG2 Assay for human Zinc Finger Protein GLI1 (AID 2282945). To be noted: HepG2, Attagene cis-factorial reporter mRNA, GLI element; actives raise or lower the signal. Put shortly:
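Bidirectional curve fits relative to DMSO, using reporter mRNA levels from RT-PCR plus capillary electrophoresis. Cells were HepG2 transiently carrying cis-regulated reporter constructs, harvested 24 h after dosing.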

Assay [19] is described as follows: ATG_E_Box_CIS: Attagene CIS-FACTORIAL HepG2 Assay for human Enhancer Box (E-box) (AID 2282936). Conditions: HepG2 E-box cis-reporter transcription, actives raise or lower the signal. Put shortly: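 E-box-driven reporter transcripts measured in transiently transfected HepG2 after 24 h exposure: RNA reverse-transcribed, PCR-amplified, fluorescently labelled, digested and resolved by capillary electrophoresis. Gain or loss relative to DMSO.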

The nature of assay [20]: ATG_FoxO_CIS: Attagene CIS-FACTORIAL HepG2 Assay for human Forkhead box O (FoxO) (AID 2282943). Conditions: HepG2 Attagene cis-reporter, FoxO element, mRNA; actives raise or lower the signal. The procedure, abridged: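 Endogenous transcription factor activity read from multiplexed cis-promoter reporter transcripts in transiently transfected HepG2, 24 h after dosing. Reporter RNA measured via RT-PCR plus capillary electrophoresis of FAM-labeled products; gain or loss relative to DMSO.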

Molecules are shown by their SMILES. Calls of active or inactive are those of the source. The calls were made as follows: active = hit-call score of the fitted dose curve at least 0.9, where 1 is the maximum; inactive = score below 0.9.

Sequence of Hepatocyte nuclear factor 3-beta (Homo sapiens) (Q9Y261 whole entry, looked up): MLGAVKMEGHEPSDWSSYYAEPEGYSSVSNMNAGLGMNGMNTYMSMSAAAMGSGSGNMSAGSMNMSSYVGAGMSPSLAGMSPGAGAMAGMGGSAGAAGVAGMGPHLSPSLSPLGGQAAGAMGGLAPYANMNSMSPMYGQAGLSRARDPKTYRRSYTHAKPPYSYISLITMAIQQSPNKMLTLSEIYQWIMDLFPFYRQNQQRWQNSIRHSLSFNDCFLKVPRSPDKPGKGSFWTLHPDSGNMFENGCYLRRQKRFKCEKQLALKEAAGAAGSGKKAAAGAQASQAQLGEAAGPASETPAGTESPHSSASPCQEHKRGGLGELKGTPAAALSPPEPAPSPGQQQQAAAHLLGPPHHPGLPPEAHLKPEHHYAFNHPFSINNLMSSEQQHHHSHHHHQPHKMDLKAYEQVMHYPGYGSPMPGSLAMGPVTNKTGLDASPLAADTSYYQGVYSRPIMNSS

In the case of `O=C1OC(=O)c2cc(Oc3ccc4c(c3)C(=O)OC4=O)ccc21`, the compound was classed as inactive in [1], in [2], in [3], in assay [4], in assay [5] and in [6]. The call in assay [7], in assay [8], in [9], in assay [10], in assay [11] and in assay [12] was inactive. In addition, the outcome in [13], in [14], in [15], in [16], in [17] and in assay [18] was inactive.
In general, AC50 refers to the midpoint of the concentration-response curve, whichever way the signal moves. For `O=C1Nc2ccccc2C1(c1ccc(O)cc1)c1ccc(O)cc1`, the AC50 in [1] is 23.9 µM (active); in assay [3] it was 136 µM (active); in [4], 36.7 µM (active); in assay [5], 166 µM (active); in assay [6] it was 162 µM (active); in assay [7] it was 44.8 µM (active). Besides, the AC50 in assay [19] is 71.9 µM (active); in assay [12], 71.7 µM (active); in assay [15] it was 48.8 µM (active); in [20], 100 µM (active); in assay [18], 70.8 µM (active). The result in assay [2], in [8], in assay [9], in assay [10], in [11] and in [13] was inactive. Also, the outcome in assay [14] and in assay [17] was inactive.
For `CC(CC=O)c1ccccc1` (stereo unspecified), the compound was classed as inactive in assay [1], in [2], in assay [3], in [7], in [8] and in assay [9]. Further, the outcome in [10], in assay [11], in assay [12], in assay [13], in [15] and in [20] was inactive. Also, the result in assay [17] and in assay [18] was inactive. Moreover, the AC50 in assay [4] is 71.7 µM (active); in assay [5], 123 µM (active); in assay [6] it was 131 µM (active); in assay [14], 112 µM (active).
With `Cc1ccc([N+](=O)[O-])cc1S(=O)(=O)O`, the call in assay [1], in assay [2], in [3], in [4], in assay [5] and in assay [6] was inactive. The result in assay [8], in assay [9], in [10], in assay [19], in [11] and in assay [12] was inactive. The outcome in assay [13], in [14], in [15], in [17] and in assay [18] was inactive. The AC50 in assay [7] is 163 µM (active); in [20], 153 µM (active).
For the compound `Oc1ccc(Cl)cc1Cc1cc(Cl)ccc1O`, the AC50 was 3.51 µM (active) in assay [1]; 7.95 µM (active) in [4]; 17.6 µM (active) in assay [6]; 15.4 µM (active) in assay [7]; 3.46 µM (active) in assay [8]; 3.08 µM (active) in assay [9]. Moreover, the AC50 in assay [12] was 8.39 µM (active); in [14], 3.04 µM (active). For the same compound, the outcome in assay [2], in assay [3], in assay [5], in assay [10], in assay [11] and in assay [13] was inactive. In addition, the call in assay [16], in assay [20] and in [18] was inactive.

For the origin of these results see PubChem BioAssay (EPA / NIEHS).
